# Test results as given in PubChem BioAssay AID652162 (Broad Institute, 2013).
# Where “and” joins values, the source holds several entries; their conditions need not be identical. Equal values may be shown once. Screen size: about 350,000 compounds; about 840 (0.24%) were called active. Only a selection was taken, and actives are over-represented in it overall. Values without a mark were called inactive. Cut-off read from the data, not from the text of the source: active = inhibition above about 10%; inactive = the rest.
# Target: Toxin B (Clostridioides difficile) (UniProt P18177)
# Test: TcdB glycohydrolase inhibitors, primary screen, biochemical, single point, plate reader (AID 652162)
# Conditions: TcdB glycohydrolase enzymatic assay, at 9.99 µM, active compounds read high
# Sequence of Toxin B (Clostridioides difficile) (P18177 whole entry, looked up): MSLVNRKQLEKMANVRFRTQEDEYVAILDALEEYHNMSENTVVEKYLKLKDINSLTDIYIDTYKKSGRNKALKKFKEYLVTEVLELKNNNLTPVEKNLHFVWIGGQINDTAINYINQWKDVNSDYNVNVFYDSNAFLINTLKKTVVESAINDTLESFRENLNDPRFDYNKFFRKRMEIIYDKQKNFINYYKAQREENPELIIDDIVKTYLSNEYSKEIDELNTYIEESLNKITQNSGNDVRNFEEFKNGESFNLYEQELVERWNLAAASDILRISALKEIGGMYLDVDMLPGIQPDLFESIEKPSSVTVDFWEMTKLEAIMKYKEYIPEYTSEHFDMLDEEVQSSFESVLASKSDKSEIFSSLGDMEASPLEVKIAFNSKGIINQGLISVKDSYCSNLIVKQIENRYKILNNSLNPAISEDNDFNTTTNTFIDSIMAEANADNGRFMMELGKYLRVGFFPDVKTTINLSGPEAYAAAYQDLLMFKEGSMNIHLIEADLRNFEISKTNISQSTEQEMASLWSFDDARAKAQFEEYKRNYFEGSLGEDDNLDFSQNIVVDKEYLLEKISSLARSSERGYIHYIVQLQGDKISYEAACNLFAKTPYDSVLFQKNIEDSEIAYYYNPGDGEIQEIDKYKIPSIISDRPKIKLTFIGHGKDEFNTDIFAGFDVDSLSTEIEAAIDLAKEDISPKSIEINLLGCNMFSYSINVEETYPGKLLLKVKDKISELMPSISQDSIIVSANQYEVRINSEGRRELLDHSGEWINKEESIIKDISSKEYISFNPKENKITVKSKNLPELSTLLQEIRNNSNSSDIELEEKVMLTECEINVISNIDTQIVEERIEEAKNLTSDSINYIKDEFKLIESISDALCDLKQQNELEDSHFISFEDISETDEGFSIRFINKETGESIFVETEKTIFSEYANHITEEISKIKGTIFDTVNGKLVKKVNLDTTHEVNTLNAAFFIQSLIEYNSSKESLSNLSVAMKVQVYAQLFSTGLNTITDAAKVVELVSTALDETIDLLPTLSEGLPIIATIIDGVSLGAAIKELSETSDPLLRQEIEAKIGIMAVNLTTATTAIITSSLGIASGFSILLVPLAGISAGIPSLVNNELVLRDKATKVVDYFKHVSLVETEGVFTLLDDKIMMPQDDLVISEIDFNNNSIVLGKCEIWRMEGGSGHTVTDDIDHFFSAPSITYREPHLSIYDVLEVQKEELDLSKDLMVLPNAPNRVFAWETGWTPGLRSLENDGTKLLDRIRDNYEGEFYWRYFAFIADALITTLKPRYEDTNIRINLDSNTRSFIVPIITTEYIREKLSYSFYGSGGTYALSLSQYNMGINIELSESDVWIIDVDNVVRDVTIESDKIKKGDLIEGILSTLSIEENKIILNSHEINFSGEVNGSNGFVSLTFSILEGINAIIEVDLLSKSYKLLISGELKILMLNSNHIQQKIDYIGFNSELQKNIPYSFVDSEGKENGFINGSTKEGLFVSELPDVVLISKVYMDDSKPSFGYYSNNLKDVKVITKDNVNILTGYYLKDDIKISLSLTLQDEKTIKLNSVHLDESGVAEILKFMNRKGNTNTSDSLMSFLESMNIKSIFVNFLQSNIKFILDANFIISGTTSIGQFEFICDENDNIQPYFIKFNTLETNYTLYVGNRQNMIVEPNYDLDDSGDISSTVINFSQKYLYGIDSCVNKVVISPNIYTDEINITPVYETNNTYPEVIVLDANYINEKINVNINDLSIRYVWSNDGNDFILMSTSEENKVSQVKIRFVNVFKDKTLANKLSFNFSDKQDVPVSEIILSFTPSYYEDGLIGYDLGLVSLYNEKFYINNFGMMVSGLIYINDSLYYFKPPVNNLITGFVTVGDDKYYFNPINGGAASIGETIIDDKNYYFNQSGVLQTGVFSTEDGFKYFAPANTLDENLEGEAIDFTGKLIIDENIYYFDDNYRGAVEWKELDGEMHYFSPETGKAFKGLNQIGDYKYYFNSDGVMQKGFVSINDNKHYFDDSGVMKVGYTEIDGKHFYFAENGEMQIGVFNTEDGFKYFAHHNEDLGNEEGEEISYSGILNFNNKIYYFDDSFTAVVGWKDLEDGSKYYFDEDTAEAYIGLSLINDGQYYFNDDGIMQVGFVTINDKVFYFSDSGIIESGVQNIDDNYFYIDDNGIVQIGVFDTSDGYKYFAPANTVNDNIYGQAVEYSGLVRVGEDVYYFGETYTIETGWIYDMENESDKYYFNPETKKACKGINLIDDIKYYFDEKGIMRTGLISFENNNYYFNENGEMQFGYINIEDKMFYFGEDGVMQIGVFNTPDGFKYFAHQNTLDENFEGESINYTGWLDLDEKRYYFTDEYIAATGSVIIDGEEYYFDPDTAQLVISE
row,SMILES,inhibition
1,CNC[C@H]1Oc2cc(C#CC(C)(C)O)ccc2S(=O)(=O)N([C@@H](C)CO)C[C@@H]1C,-0.494%
2,COc1cccc2cc(C(N)=O)/c(=N\NC(=O)c3ccccc3)oc12,-0.164%
3,CN1C(=O)c2cc(NC(=O)c3cccc(F)c3)ccc2OC[C@@H]2O[C@@H](CC(=O)NCC3CCCCC3)CC[C@H]21,27.1% (active) and 19.3% (active)
4,C[C@@H]1CN([C@@H](C)CO)C(=O)c2cc(-c3ccc(F)cc3)cnc2O[C@@H]1CN(C)Cc1ccc(C(=O)O)cc1,-1.74%
5,CC(C)CC#Cc1cnc2c(c1)C(=O)N([C@@H](C)CO)C[C@@H](C)[C@@H](CN(C)C(=O)c1cccnc1)O2,-0.559%
6,C[C@H](CO)N1C[C@H](C)[C@H](CN(C)Cc2ccc3c(c2)OCO3)Oc2c(NC(=O)NC3CCCCC3)cccc2C1=O,-1.25%
7,CNC[C@H]1OCCCC[C@@H](C)Oc2ccc(NS(C)(=O)=O)cc2C(=O)N([C@@H](C)CO)C[C@H]1C,0.355%
8,CCOc1ccc(C(CC(=O)O)n2cnnn2)cc1OC (stereo not drawn),1.46%
9,O=C(NNC(=O)c1csc(-c2cccnc2)n1)Nc1ccc(Cl)cc1,0.087%
10,N#C[C@H]1[C@@H](c2ccccc2C2=CCCCC2)[C@H](CO)N1C(=O)c1ccccn1,-7.67%
11,Cc1cc(C)nc(Nc2n[nH]c(-c3ccccc3N)n2)n1,-0.68%
12,Cc1nonc1C(=O)N/N=C/c1ccc(O)cc1,5.9%
13,CNC(=O)C[C@H]1CC[C@H]2[C@H](COc3ccc(NC(=O)c4cccc(F)c4)cc3C(=O)N2C)O1,-0.293% and -0.193%
14,CCC(=O)N1C[C@@H](C)[C@H](OC)CN(C)C(=O)c2ccc(NC(=O)COC)cc2OC[C@@H]1C,-0.964%
15,COCCN(C(=O)C(C)C)c1nnc(-c2ccc(C(C)(C)C)cc2)s1,10.1% (active)
16,C=CCC1=C/C(=C\c2c(N)n3nc(CC(=O)N4CCOCC4)sc3nc2=O)C=C(OC)C1=O,-3.86%
17,COC(=O)[C@@H]1[C@@H](CO)[C@@H]2Cn3c(ccc(-c4ccc(OC)cc4)c3=O)[C@@H]2N1C,-0.952%
18,C[C@H](CO)N1C[C@H](C)[C@H](CN(C)Cc2ccc3c(c2)OCO3)OCCCC[C@H](C)Oc2ccc(NC(=O)c3ccccc3)cc2C1=O,-0.045%
19,CCCC(=O)N1CC2(CCN(C(=O)C3CC3)CC2)c2c(n(C)c3cc(OC)ccc23)[C@H]1CO,-0.231%
20,Cc1cccn2c(CNCC(C)Oc3cccnc3)c(C(=O)N3CCOCC3)nc12 (stereo not drawn),-0.924%
21,Nc1nnn(CC(=O)N/N=C/c2ccc(O)cc2)n1,13.2% (active)
22,C[C@@H]1CCCCO[C@@H](CN(C)C(=O)NC2CCCCC2)[C@H](C)CN([C@H](C)CO)C(=O)c2cc(NC(=O)Nc3cccc4ccccc34)ccc2O1,-0.319%

row,SMILES,inhibition
1,O=C(C[C@@H]1C[C@@H]2c3cc(NC(=O)c4ccc5c(c4)OCO5)ccc3O[C@@H]2[C@@H](CO)O1)NCc1ccc(Cl)cc1,1.53%
2,O=C(NC[C@H]1[C@@H](c2ccccc2)[C@H](CO)N1CC1CC1)c1cccnc1,-2.13%
3,COc1ccc(C(=O)OCC(=O)Nc2ccc3[nH]c(=O)[nH]c3c2)c(OC)c1OC,11.5% (active)
4,COC(=O)Cc1nnn2c1[C@H](C)[C@@H](OC)c1cc(Br)ccc1-2,0.213%
5,CCNC(=O)C[C@H]1CC[C@@H]2[C@H](COC[C@H](O)CN2C(=O)Nc2c(C)noc2C)O1,-1.03%
6,O=c1[nH]c(CN2CCOCC2)nc2cc(Cl)ccc12,11.3% (active)
7,COC(=O)C1=C[C@@H](C(=O)OC)[C@@H]2C3=C(C(=O)[C@]2(C)NC(=O)c2ccccc2)[C@H](C)n2c(=O)n(C)c(=O)n2[C@@H]3C1,11.2% (active)
8,Cc1ccc(-c2ccc(C3[C@H]4CNC[C@@H]3N4S(=O)(=O)c3ccccc3C)cc2)cc1 (stereo partly drawn),-0.326% and -0.213%
9,CO[C@H]1CN(C)C(=O)c2cc(NC(=O)c3cc(C)on3)ccc2OC[C@@H](C)N(C(C)=O)C[C@H]1C,-0.186%
10,Oc1ccc(-c2[nH]ncc2-c2nc3ccccc3s2)c(O)c1,-1.73%
11,COCc1cn(CC[C@H]2CC[C@H](NC(=O)Nc3ccc4c(c3)OCO4)[C@@H](CO)O2)nn1,0.036%
12,O=C(Cc1ccccc1)N1C[C@@H]2[C@H](c3ccccc31)[C@@H](CO)N2C(=O)Nc1ccc(F)cc1,1.65%
13,O=Cc1cn(Cc2ccc(F)cc2Cl)c2ccccc12,-0.141%
14,CCOC(=O)C1=CC[C@@H](c2ccncc2)N(S(=O)(=O)c2ccc(C)cc2)C1,3.35%
15,CO[C@@H]1CN(C)C(=O)c2cc(NC(=O)C3CC3)ccc2OC[C@H](C)N(C(=O)c2ccccc2F)C[C@H]1C,0.856%
16,COCC(=O)Nc1ccc2c(c1)C(=O)N(C)[C@@H]1CC[C@@H](CC(=O)NCC(F)(F)F)O[C@H]1CO2,0.945%
17,Nc1nnn(CC(=O)N/N=C/c2ccccc2)n1,1.05%
18,C[C@H](CO)N1C[C@H](C)[C@@H](CN(C)Cc2ccc(C(F)(F)F)cc2)Oc2ccc(NC(=O)CCC(F)(F)F)cc2C1=O,0.866%
19,COc1ccc2c3c([nH]c2c1)[C@@H](CO)N(C(=O)CC1CC1)CC31CCN(Cc2cccnc2)CC1,0.524%
20,COc1ccc(NC(=O)N(C)C[C@@H]2Oc3c(NC(=O)c4ccc(-c5nccs5)cc4)cccc3C(=O)N([C@H](C)CO)C[C@@H]2C)cc1,0.889%
21,CO[C@@H]1CN(C)C(=O)c2cc(NC(C)=O)ccc2OC[C@H](C)N(Cc2ccccn2)C[C@H]1C,0.576%
